High-throughput results (PubChem BioAssay)
BAZ2B block: qHTS Assay for Inhibitors of BAZ2B; Potency, µM (doses to about 114 µM), for inactives: top-dose activity change, negative = inhibition, most hits filed as inhibitors; 360,000 compounds, 4.4% hits; AlphaScreen BAZ2B-H3K14Ac peptide displacement; Bromodomain adjacent to zinc finger domain protein 2B (Homo sapiens), Q9UIF8; further: on the % scale 0 is the no-effect control and ±100 the full control effect; nearly all actives have a fitted effect of over 60% in size
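In this displacement format the biotinylated H3(5-23) peptide acetylated at Lys14 serves as ligand at 50 nM, with BAZ2B at 50 nM in PBS pH 7.4 containing 0.01% Tween-20. Donor and acceptor beads are 10 ug/mL final.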
PLK1 PBD block: qHTS for Inhibitors of PLK1-PDB (polo-like kinase 1 - polo-box domain): Primary Screen; Serine/threonine-protein kinase PLK1 (Homo sapiens), P53350; Plk1 PBD binding of FITC phosphopeptide, fluorescence polarization; Potency, µM, without a hit: max response, negative = inhibition, hits mostly inhibitors; 360,000 compounds, 2.8% hits; further: series mostly up to about 57 µM; on the % scale 0 is the no-effect control and ±100 the full control effect; nearly all actives have a fitted effect of over 65% in size
JMJD2A Tudor: qHTS Assay for Inhibitors of JMJD2A-Tudor Domain; AlphaScreen JMJD2A-Tudor / H3K4me3 peptide binding; Potency, µM (series often up to 114 µM), for the others: at the highest dose activity change, negative = inhibition, actives largely listed as inhibitors; 390,000 compounds, 4.4% hits; Lysine-specific demethylase 4A (Homo sapiens), O75164; further: on the % scale 0 is the no-effect control and ±100 the full control effect; nearly all actives have a fitted effect of over 50% in size
Target sequence (O75164 whole entry, looked up, the tested form may be a part): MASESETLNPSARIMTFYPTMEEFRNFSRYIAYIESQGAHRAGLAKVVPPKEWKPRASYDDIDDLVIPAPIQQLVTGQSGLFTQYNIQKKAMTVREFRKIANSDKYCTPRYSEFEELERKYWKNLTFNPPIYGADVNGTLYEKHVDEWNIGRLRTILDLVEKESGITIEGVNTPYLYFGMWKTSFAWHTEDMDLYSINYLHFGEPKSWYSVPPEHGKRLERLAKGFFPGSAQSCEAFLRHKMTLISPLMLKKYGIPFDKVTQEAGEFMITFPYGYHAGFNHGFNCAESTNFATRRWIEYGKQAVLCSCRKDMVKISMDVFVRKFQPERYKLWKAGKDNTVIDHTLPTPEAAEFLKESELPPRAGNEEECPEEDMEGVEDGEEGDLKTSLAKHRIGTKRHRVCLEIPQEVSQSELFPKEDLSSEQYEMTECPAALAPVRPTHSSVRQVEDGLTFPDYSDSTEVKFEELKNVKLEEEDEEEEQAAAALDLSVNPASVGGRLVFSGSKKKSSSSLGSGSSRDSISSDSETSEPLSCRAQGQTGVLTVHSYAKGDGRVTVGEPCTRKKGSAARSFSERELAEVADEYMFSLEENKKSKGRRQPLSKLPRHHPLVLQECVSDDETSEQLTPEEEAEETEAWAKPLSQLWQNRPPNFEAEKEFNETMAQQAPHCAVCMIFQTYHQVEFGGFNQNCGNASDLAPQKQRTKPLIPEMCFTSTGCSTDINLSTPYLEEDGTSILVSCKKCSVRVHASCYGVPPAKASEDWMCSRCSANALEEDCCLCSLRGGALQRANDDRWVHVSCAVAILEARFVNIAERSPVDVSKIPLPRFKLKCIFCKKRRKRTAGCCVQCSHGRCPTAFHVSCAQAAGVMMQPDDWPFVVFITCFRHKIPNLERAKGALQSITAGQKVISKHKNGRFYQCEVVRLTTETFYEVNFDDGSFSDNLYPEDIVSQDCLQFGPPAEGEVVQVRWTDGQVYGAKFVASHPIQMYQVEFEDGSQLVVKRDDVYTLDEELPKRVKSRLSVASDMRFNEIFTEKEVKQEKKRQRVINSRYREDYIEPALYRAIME
VDR inh: Inhibitors of the vitamin D receptor (VDR): qHTS; Vitamin D3 receptor (Homo sapiens), P11473; VDR-SRC2-3 peptide fluorescence polarization, 2 h; Potency, µM, for inactives: max response, negative = inhibition, most hits filed as inhibitors; 400,000 compounds, 0.93% hits; AID 504847, 2011; further: on the % scale 0 is the no-effect control and ±100 the full control effect
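FP read-out; VDR + SRC2-3 coactivator peptide; 23 nl compound by pintool; 2 h RT incubation; reagents held at 4 deg C, protected from light.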
HP1b chromo inh: HTS for Inhibitors of HP1-beta Chromodomain Interactions with Methylated Histone Tails | Chromobox protein homolog 1 (Homo sapiens), P83916 | Potency, µM (doses to about 114 µM), for the others: top-dose activity change, negative = inhibition, most hits filed as inhibitors | 390,000 compounds, 0.56% hits | AlphaScreen HP1-beta / biotin-H3K9me3 peptide binding; further: nearly all actives have a fitted effect of over 70% in size
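HP1-beta protein (50 nM final) preincubated 30 min at room temperature with biotinylated H3(1-18)K9me3 peptide (50 nM) in PBS pH 7.4, 0.01% Tween-20, then compound added for 30 min. AlphaScreen streptavidin donor/nickel chelate acceptor beads (10 ug/mL final), 30 min dark, luminescence read.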
G9a inh: qHTS Assay for Inhibitors of Histone Lysine Methyltransferase G9a. Histone-lysine N-methyltransferase EHMT2 (Homo sapiens), Q96KQ7. 350,000 compounds, 8.8% hits. Potency, µM (doses to about 102 µM), inactives show at the top dose activity, negative = inhibition, hits mostly inhibitors. G9a H3K9 monomethylation, AlphaScreen, 2 h; further: on the % scale 0 is the no-effect control and ±100 the full control effect; nearly all actives have a fitted effect of over 75% in size
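Signal arises when biotinylated H3K9 peptide, once monomethylated, bridges streptavidin donor and antibody-captured acceptor beads. Enzyme at 20 nM was preincubated 15 min with test compounds; peptide 500 nM and SAM 20 uM then reacted for 2 h.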
An asterisk follows results filed as active; ? = inconclusive; / = not tested or not shown; [ ] = dose if it differs, or a comment. Most compounds without a hit are left out; they make up all but 11% or so of the library. The call rests on the fitted dose curve; in most records, active means well fitted curve in the direction sought with a large enough effect; inconclusive means small, poorly fitted or top-dose-only effect, or another doubt; inactive means no such curve, though single readings can be large; an effect the other way counts as inactive or inconclusive. Potency means the concentration at half of the fitted maximal effect.

SMILES	BAZ2B block	PLK1 PBD block	JMJD2A Tudor	VDR inh	HP1b chromo inh	G9a inh
CCCCNc1nc(=S)[nH]c2cc(OC)c(OC)cc12	?	-12.3%	?	-6.3%	15.2%	-3.2%[12.7 µM]
COc1ccc(C(=O)Nc2ccccc2C(=O)N2CCCCCC2)cc1OC	1.5%	-7.8%	-9.7%	-1.3%	13.7%	10.6%
CCc1ccc(CNC(=O)C2CCCN(c3nnc(C)c4c(C)n(-c5ccccc5)nc34)C2)cc1 (stereo not given)	79.4µM*	8.6%	?	-7.6%	43.2%	?
Clc1ccc(CNc2ccccc2NCc2ccc(Cl)nc2)cn1	?	-15.8%	?	-6.7%	1.4%	3.16µM*
CC(C1SC(=S)NC1=O)C1SC(=S)NC1=O (stereo not given)	/	2.12µM*	/	/	/	/
COc1cc2c(cc1NC(=O)CN1CCN(S(=O)(=O)c3ccccc3F)CC1)oc1ccccc12	5.7%	3.36µM*	-34.2%[11.4 µM]	-20.9%	-7.3%	5.9%
O=C(CCc1ccccc1)Nc1cc(S(=O)(=O)N2CCOCC2)ccc1N1CCCC1	-28.2%	-27.5%	-14.4%	0.1%	20.9%	-47.7%
COc1ccc(CC2(CO)CCN(C(C)Cc3ccc(Cl)cc3)CC2)cc1 (stereo not given)	-7.0%	-4.5%	-15.4%	-17.9%	25.6%	?
O=C(CN1C(=O)C2(OCCO2)c2ccccc21)c1ccc(Br)cc1	-31.3%	-14.0%	-7.1%	2.7%	34.9%	39.8µM*
CCc1c(C(=O)NNC(=S)NCCc2ccccc2)csc1C	-1.7%	-16.3%	-17.9%	-6.9%	46.5%	0.7%[59 µM]
CCCCCCCCCCCCCCCCSCC(COC)COP(=O)([O-])OCC[N+](C)(C)C (stereo not given)	/	/	/	0.0%	/	/
Cc1cc(N2CC(C)OC(C)C2)nc2ccccc12 (stereo not given)	14.4%	26.7µM*	-18.6%	?	3.7%	36.9%
Cc1ccc(C)c(NC(=O)CCC(=O)NNC(=S)Nc2ccccc2)c1	-14.5%	-10.1%	-0.3%	8.7%	54.2%	50.1µM*
Cc1cc(NC(=O)c2ccoc2C)no1	-1.1%	?	-33.3%	-4.5%	12.8%	5.01µM*
CC(C)(C)C1CCc2nc(NC(=O)c3cccc(Cl)c3)sc2C1 (stereo not given)	-14.6%	/	-21.5%	5.7%	43.3%	-8.4%[59 µM]
COc1ccc2[nH]c(S(=O)Cc3ncc(C)c(OC)c3C)nc2c1 (stereo not given)	-28.5%	-10.3%	50.1µM*	/	/	15.8µM*
CN1OC[C@@H]2CN(S(=O)(=O)c3ccccc3)[C@H](c3ccccc3Br)C[C@@H]21	/	0.9%	/	/	/	/
CCOc1ccc2[nH]c(=O)c(CN(Cc3nnnn3Cc3ccco3)C3CCCCC3)cc2c1	44.7µM*	-14.7%	-27.0%	-6.4%	2.0%	?
Cc1ccc(C(=O)NC(=S)NCC2CCCO2)cc1Br (stereo not given)	?	0.7%	-19.4%	-23.1%	5.9%	44.7µM*
Cc1ccc(C(=O)/C=C/c2cn(CC(O)CN3CCOCC3)c3ccccc23)cc1 (stereo not given)	?	17.2%	-28.1%	-20.8%	-0.7%	-13.9%[59 µM]
Cc1ccnc(NS(=O)(=O)Cc2ccccc2)c1	0.4%	-5.1%	-17.0%	-4.3%	53.6%	?
CCOc1ccc(S(=O)(=O)N(C)C2CCCCC2)cc1	0.6%	2.9%	46.2%	2.3%	80.5%	101.0%
COc1cccc(N2CC(NC(=O)c3cc4ccccc4o3)CC2=O)c1 (stereo not given)	-10.4%	/	-13.6%	6.8%	-25.5%	1.7%[59 µM]
Cc1cc(-c2csc(N)n2)c(C)n1CCc1ccccc1	44.7µM*	?	44.7µM*	39.5%	-18.0%	?
C/C(CCC1CC(C)OC1=O)=N/Nc1nc(-c2ccccc2)cs1 (stereo not given)	?	29.9µM*	?	44.7µM*	-33.2%	8.91µM*
SMILES	BAZ2B block	PLK1 PBD block	JMJD2A Tudor	VDR inh	HP1b chromo inh	G9a inh
CC1(C)CC(CC(=O)NNc2nc(-c3ccccc3)cs2)C(=O)O1 (stereo not given)	-1.8%	26.7µM*	?	?	?	-4.3%[59 µM]
Cc1nc(N)sc1C(=O)N1N=N1	-14.1%	?	?	-3.1%	6.0%	8.91µM*
Cc1occc1C(=O)NNC(=S)NC(=O)COc1ccc(Cl)cc1Cl	-18.4%	-21.6%	-19.7%	?	?	8.91µM*
Nc1ccc(Nc2ccc([N+](=O)[O-])cc2[N+](=O)[O-])cc1	28.2µM*	-1.8%	?	-5.6%	?	44.7µM*
COc1ccc(NC2=C(Cl)C(=O)N(c3ccccc3)C2=O)c(OC)c1	-15.1%	?	?	-8.7%	13.7%	?
Cc1c(N=NC2=C(O)CC(C)(C)CC2=O)cc2c(c1[N+](=O)[O-])C(C)(C)CC2(C)C	?	2.7%	22.4µM*	114.3%	?	?
CCc1nc(Nc2cc(OC)ccc2OC)c2oc3ccccc3c2n1	1.4%	-7.6%	-18.2%	12.7%	0.6%	?
CC(C)CN(C(=O)CSc1nnc2ccccn12)c1c(N)n(CC(C)C)c(=O)[nH]c1=O	-2.3%	-9.8%	-6.0%	7.0%	9.5%	44.7µM*
COc1ccc(-c2cc(C(F)(F)F)nc(S(=O)(=O)CCCC(=O)Nc3cccc(O)c3)n2)cc1OC	-7.2%	-25.8%	-6.5%	?	62.1%	-44.4%[59 µM]
COC(=O)c1nc(N)sc1C	?	-15.0%	?	-11.0%	-4.8%	-4.5%[59 µM]
Cc1cc(C)n2nc(C(=O)Nc3nnc(C4CC4)s3)nc2n1	-3.6%	-8.2%	8.91µM*	26.4%	-14.1%	?
CCCS(=O)(=O)Nc1c(C(=O)OC)[nH]c2ccccc12	1.1%	-5.8%	0.0%	-1.6%	23.8%	50.1µM*
Cc1ccc(-n2ncc3c(=O)n(Cc4cccc(Cl)c4)cnc32)cc1C	2.7%	/	-11.4%	9.8%	8.5%	5.7%[59 µM]
COc1cc(OC)c(OC)cc1/C=N/NC(=O)CSc1ccccc1F	-15.1%	4.5%	-23.4%	-11.5%	2.4%	1.9%
Cc1nc(NC(=O)c2ccc([N+](=O)[O-])cc2Cl)sc1C(=O)N(C)C	-28.1%	18.9µM*	?	?	-22.3%	?
O=C(OCC(=O)N1CCc2ccccc2C1)c1ccc(O)cc1	/	-1.7%	-17.5%	4.1%	38.6%	/
